Hits are enriched below; roughly 4.8% of the tested compounds scored in any of these assays.
APP 5'UTR act: APP 5'UTR luciferase reporter activation | SH-SY5Y APP 5'UTR luciferase reporter, luminescence; zero percent = DMSO vehicle wells | activation, % at 2 µM | 190,000 tested, 1% active;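 active means activation above a set limit, based on mean plus 3 SD of controls, cut at about 140% in these data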
APP transl inh: APP translation inhibition; SH-SY5Y APP 5'UTR-luciferase reporter, luminescence; inhibition, % at 2 µM; 190,000 tested, 0.82% active; AID 1285;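 active means inhibition above a set limit, derived from the sample mean plus 3 SD, cut at about 45% in these data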
Hsp70 activator: switches on Hsp70 transcription; HeLa Hsp70 promoter luciferase reporter, luminescence; scaled: vehicle 0, proteasome-inhibitor control 100%; activation, % at 10 µM; 200,000 tested, 0.04% active; AID 1203;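 active means activation above the mean across all tested compounds plus 3 SD, cutoff set per campaign, cut at about 5.5% in these data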
STAT1 act: activators of IFN-gamma induced STAT1 signaling | NIH 3T3 STAT1-luciferase reporter, luminescence; 100% = IFN-gamma alone, no compound | activation (% of control), % at 5.5 µM | 200,000 tested, 2.6% active;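 active means activation above the screen-wide mean activation plus 3 SD, cut at about 130% in these data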
NF-kB neuron act: NF-kB expression increase, human neuronal cells. NF-kB reporter expression; stronger effect = higher value. fold change at 12.5 µM. 190,000 tested, 1.6% active; in the data active means fold change above about 3.3
Wee1 degr inh: blocks degradation of human Wee1 kinase. P30291. HeLa Luc-Wee1K328M stability, luciferase luminescence; 100% = proteasome inhibitor MG132 effect. reporter increase, % at 5 µM. 220,000 tested, 1.2% active;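 active means activation above the mean of all tested compounds plus 3 SD, set per screening run, cut at about 8.8% in these data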;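 further: cells exposed to compound for 20 h before luminescence read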
Target sequence (P30291 whole entry K328M): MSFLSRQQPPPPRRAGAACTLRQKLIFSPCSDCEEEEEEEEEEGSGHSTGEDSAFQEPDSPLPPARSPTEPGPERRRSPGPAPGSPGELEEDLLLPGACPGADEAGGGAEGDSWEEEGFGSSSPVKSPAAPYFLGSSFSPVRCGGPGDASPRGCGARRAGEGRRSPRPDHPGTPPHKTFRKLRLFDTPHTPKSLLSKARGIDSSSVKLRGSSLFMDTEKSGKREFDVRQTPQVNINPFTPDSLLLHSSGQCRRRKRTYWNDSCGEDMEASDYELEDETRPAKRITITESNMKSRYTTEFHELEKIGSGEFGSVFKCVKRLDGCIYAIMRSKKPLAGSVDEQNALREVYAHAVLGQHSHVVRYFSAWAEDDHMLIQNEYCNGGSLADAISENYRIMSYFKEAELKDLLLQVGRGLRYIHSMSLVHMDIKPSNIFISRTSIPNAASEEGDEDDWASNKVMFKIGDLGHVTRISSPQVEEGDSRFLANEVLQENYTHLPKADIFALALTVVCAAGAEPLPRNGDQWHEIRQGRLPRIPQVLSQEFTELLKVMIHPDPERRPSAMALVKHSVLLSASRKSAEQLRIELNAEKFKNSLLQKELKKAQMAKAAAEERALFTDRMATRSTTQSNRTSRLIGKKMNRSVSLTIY
Large screens that a line does not name were inactive.

O=C(/C=C\c1ccccc1[N+](=O)[O-])Nc1ccccc1	STAT1 act 135
Cc1cc(C(=O)COC(=O)C(C)NC(N)=O)c(C)n1Cc1ccco1 (configuration not stated)	none
CC(C)CC(=O)NC(c1cccs1)c1ccc2cccnc2c1O (configuration not stated)	APP transl inh 82
O=C(CSc1nc2cc(Cl)ccc2o1)N1CCOCC1	none
COc1ccc(S(=O)(=O)Nc2ccc3c(c2)OCO3)cc1	none
O=C(/C=C/c1ccc2c(c1)OCO2)c1ccc[nH]1	APP 5'UTR act 188
O=C(/C=C/Sc1ccccc1)c1ccccc1	NF-kB neuron act 5.22
O=C(Nc1ccc(NC(=O)C2CCCCC2)cn1)c1ccco1	STAT1 act 140.3, NF-kB neuron act 4.62
COc1ccc(N/C=C2\CCc3ccccc3C2=O)cc1	APP 5'UTR act 155.7
O=c1oc2ccccc2n1CSc1nc2ccccc2s1	STAT1 act 137, NF-kB neuron act 3.3
COc1ccccc1-c1noc(-c2cccs2)n1	STAT1 act 129.7, NF-kB neuron act 3.76
Cc1ccc(CNC(=O)CSc2ccsc2[N+](=O)[O-])cc1	STAT1 act 134
CCN1CCN(Cc2ccc(NC(=O)Nc3ccc(OC)cc3)cc2)CC1	none
Cc1ccc(-c2c3c(nc4sc(C(N)=O)c(N)c24)CCC3)cc1	none
Cc1cc(NC(=O)c2ccccc2Cl)c(C(C)C)cc1O	none
O=C(Nc1ccc(N2CCN(C(=O)c3ccccc3)CC2)cc1)c1ccc(Br)o1	none
CN(C)/C=N/c1ncc(C(=O)c2ccc3ccccc3c2)s1	none
CC(C)Cn1c(/C=N/Nc2nc3ccccc3[nH]2)nc2ccccc21	APP transl inh 71
CCCCN1C(=O)/C(=C2\SC(N3CCCCC3)=NC2=O)c2ccccc21	none
Cc1ccc(-n2c(C)cc(C(=O)CSc3nncs3)c2C)cc1	APP 5'UTR act 139.2, STAT1 act 129.4, NF-kB neuron act 5.42
Cc1c(C(=O)N/N=C/c2ccc(N(C)C)cc2)[nH]c2ccc(Cl)cc12	APP transl inh 89.8
O=C(COC(=O)CC1c2ccccc2CCN1S(=O)(=O)c1ccc(F)cc1)Nc1ccccc1 (configuration not stated)	none
CCCNS(=O)(=O)c1ccc(CCC(=O)N2CCN(CC)CC2)cc1	none
C(=N\Nc1nc2ccccc2[nH]1)/c1cccs1	APP 5'UTR act 137, STAT1 act 148, NF-kB neuron act 4.1
Cc1ccc(O)c(-c2cc(-c3ccccc3C)[nH]n2)c1	none
CCc1ccc(-c2nc(-c3ccncc3)no2)cc1	APP 5'UTR act 167.8, NF-kB neuron act 3.4
Cc1ccccc1-c1nnc(-c2ccc(Br)cc2)o1	STAT1 act 149.9
O=C(/C=C/c1cccs1)N1CCN(c2ccc(O)cc2)CC1	none
CCOc1ncccc1C(=O)OCC(=O)c1ccc(Cl)s1	none
N#C/C(=C1/CCCCCN1)c1nc2ccccc2[nH]1	STAT1 act 129.6
CC(C)(C)c1ccc(-c2nnc(NC(=O)c3ccccc3)s2)cc1	none
c1ccc(-c2noc(-c3cccnc3)n2)cc1	STAT1 act 150.2, NF-kB neuron act 3.36
Cc1ccc(C(=O)NN2CC(O)=C(c3nc(-c4cccc([N+](=O)[O-])c4)cs3)C2=N)cc1	none (no result: NF-kB neuron act)
COc1cc(/C=N/N=C(\N)c2nonc2N)ccc1O	STAT1 act 129.8
CNc1nc(-c2ccc3c(c2)CCN3C(=O)c2ccccc2F)c(C)s1	none
C/C(=N/NC(=O)c1cccs1)c1c(C)[nH]n(-c2nc3ccccc3s2)c1=O	none
CC1CCc2c(C(=O)Nc3ccccn3)csc2C1 (configuration not stated)	none (no result: APP 5'UTR act, APP transl inh, Hsp70 activator, STAT1 act, NF-kB neuron act)
COc1ccc(C2=NN(C(=O)CSc3nc4ccccc4s3)C(c3ccc(OC)cc3)C2)cc1 (configuration not stated)	none
CN1CCN(/N=C/c2ccc(Br)cc2)CC1	STAT1 act 128.9
COc1cccc([C@@H]2Oc3ccc(OC)cc3C(=O)[C@H]2O)c1	APP 5'UTR act 146, NF-kB neuron act 5.7
CN(C)c1ccc(/C=N/NC(=O)c2ccc(NC(=O)c3ccccc3)cc2)cc1	none (no result: APP 5'UTR act, APP transl inh, Hsp70 activator, STAT1 act, NF-kB neuron act)
CCOC(=O)c1c(C)[nH]c(C(=O)COC(=O)CCSc2ccccc2)c1C	none
Cc1ccc2nc(/C(C#N)=C\c3ccc(N4CCCCC4)c([N+](=O)[O-])c3)[nH]c2c1	none
CCN(CC)C(=O)CCc1nnc(Cc2cccc(C(F)(F)F)c2)o1	STAT1 act 146, NF-kB neuron act 3.3
CCOC(=O)N/N=C/c1ccc(N(CC)CC)cc1O	none
Cc1ccccc1Nc1nnc(SCC(=O)NC2CCCc3ccccc32)s1 (configuration not stated)	STAT1 act 143.5
Cc1ccc(-c2cc(C(=O)N/N=C/c3c(C)nn(-c4ccccc4)c3C)n[nH]2)s1	APP transl inh 92.5
